# gsp agonist: activates gsp, the McCune-Albright syndrome mutation; Potency, µM (doses to about 76.9 µM), for inactives: top-dose activation (cAMP increase), usual class: activators; 340,000 tested, 0.13% active; gsp mutant cells, cAMP HTRF, 30 min; active = well fitted activation curve with a large enough effect; inconclusive = small, poorly fitted or top-dose-only effect, or another doubt; inactive = no such curve, though single readings can be large or run the other way; cell line not stated here;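 also: phosphodiesterase inhibitor Ro 20-1724 added with compounds to block cAMP breakdown; potency is read from the fitted curve at half-maximal effect; nearly all actives have a fitted effect of over 60% in size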
#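 Cells in DMEM/10% FBS with G418 were pretreated with compounds in DMSO plus […] (300 uM stock) for 30 min at 37C. cAMP was measured by HTRF (cAMP-d2 plus anti-cAMP antibody-K) after 30 min at room temperature.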
# RXFP1 antagonist: blocks the human relaxin receptor RXFP1; Q9HBX9; HEK293-RXFP1, relaxin-stimulated cAMP HTRF, 30 min; active compounds read low; activity change, negative = inhibition, % at 57.5 µM; 350,000 tested, 0.59% active; AID 1259400;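 active = activity change of -60% or lower, but not beyond a set lower limit; inconclusive = change between -60% and -40%, or beyond the set limit; inactive = change above -40%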; also: % is scaled to controls: 0 for no effect and ±100 for the full control effect
# Target sequence (Q9HBX9 whole entry, looked up): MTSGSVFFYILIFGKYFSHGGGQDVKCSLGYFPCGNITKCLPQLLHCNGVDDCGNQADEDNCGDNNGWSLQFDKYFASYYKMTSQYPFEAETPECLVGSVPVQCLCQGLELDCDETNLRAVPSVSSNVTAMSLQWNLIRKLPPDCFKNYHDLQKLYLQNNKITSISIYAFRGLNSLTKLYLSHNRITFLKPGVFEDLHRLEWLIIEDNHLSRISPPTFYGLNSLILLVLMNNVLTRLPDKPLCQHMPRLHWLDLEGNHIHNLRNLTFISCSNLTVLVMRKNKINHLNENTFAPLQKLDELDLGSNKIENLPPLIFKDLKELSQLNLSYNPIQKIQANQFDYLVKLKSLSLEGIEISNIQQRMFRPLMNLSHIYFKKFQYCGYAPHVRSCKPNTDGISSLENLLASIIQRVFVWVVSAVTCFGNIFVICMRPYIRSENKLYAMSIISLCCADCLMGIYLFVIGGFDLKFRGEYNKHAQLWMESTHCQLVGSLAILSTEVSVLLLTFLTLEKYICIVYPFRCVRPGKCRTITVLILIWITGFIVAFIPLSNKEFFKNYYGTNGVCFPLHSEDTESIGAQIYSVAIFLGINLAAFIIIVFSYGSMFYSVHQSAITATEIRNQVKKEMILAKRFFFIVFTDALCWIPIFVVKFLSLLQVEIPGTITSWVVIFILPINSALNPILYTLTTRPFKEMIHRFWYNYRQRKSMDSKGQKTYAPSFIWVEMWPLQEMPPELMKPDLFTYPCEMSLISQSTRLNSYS
# gsp antagonist: antagonists of gsp mutant (McCune-Albright syndrome); gsp-mutant cells, cAMP HTRF, 30 min; Potency, µM (doses to about 76.9 µM), inactives show at the highest dose activity change, negative = inhibition, usual class: inhibitors; 340,000 tested, 0.4% active; calls by dose curve; cell line not stated here;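 also: intracellular cAMP measured with PDE inhibitor Ro 20-1724 present during compound exposure; potency is read from the fitted curve at half-maximal effect; % is scaled to controls: 0 for no effect and ±100 for the full control effect; nearly all actives have a fitted effect of over 65% in size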
#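 Measurement of cellular cAMP by homogeneous time-resolved fluorescence following a 30 min compound exposure at 37C. The PDE inhibitor […] was present throughout; the assay buffer was DPBS with 0.05% BSA and 0.005% Tween 20.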
# RXFP1 agonist: activates the human relaxin receptor RXFP1. Potency, µM (series often up to 57.5 µM), inactives show top-dose activation, most hits filed as activators. Q9HBX9. AID 2676. 370,000 tested, 0.3% active. HEK293T-RXFP1 cAMP TR-FRET, 30 min; response scale: percent of porcine relaxin response, buffer zero; also: potency is read from the fitted curve at half-maximal effect; % is scaled to controls: 0 for no effect and ±100 for the full control effect; nearly all actives have a fitted effect of over 60% in size
#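 cAMP rise read by TR-FRET after 30 min, 37C compound exposure (up to 58 uM) in RXFP1-transfected HEK293 cells with Ro 20174 present. EC50 from Hill-equation fits, with 29 nM porcine relaxin as 100% and buffer as basal.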
# PTHR1 agonist: activates the human parathyroid hormone receptor PTHR1; AID 743266; 410,000 tested, 0.075% active; Potency, µM (doses to about 115 µM), inactives show top-dose activation, hits mostly activators; HEK293 GP2 PTHR1 cells, GloSensor cAMP luminescence, 1 h; also: potency is read from the fitted curve at half-maximal effect; nearly all actives have a fitted effect of over 55% in size
#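 HEK-293-derived GP2 cells expressing PTHR1 and a GloSensor cAMP reporter, 3,000/well, plated overnight, given luciferin plus IBMX (each 0.5 mM as added) for 1 h at 37 °C, then compound for 1 h at 37 °C. Luminescence was read after 15 min at room temperature.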
# * = called active by the depositor; i = inactive; ? = inconclusive; nt = no result shown; ! = not active in a repeat; [ ] = another dose, or the depositor's remark. Hits are enriched below; roughly 1% of the tested compounds scored in any of these assays. Unless noted, calls follow the shape of the dose curve; as a rule, active = well fitted curve in the direction sought with a large enough effect; inconclusive = small, poorly fitted or top-dose-only effect, or another doubt; inactive = no such curve, though single readings can be large; an effect the other way counts as inactive or inconclusive.
SMILES,gsp agonist,RXFP1 antagonist,gsp antagonist,RXFP1 agonist,PTHR1 agonist
COc1cc(-c2nc(Cn3nnc(C(=O)Nc4cccc(Cl)c4)c3C)c(C)o2)cc(OC)c1OC,nt,nt,nt,11.7%,-0.6%
COc1ccc(NC(=O)c2c(NCc3cccc(F)c3)sc3c2CCC3)c(OC)c1,nt,-61.8*,nt,1.1%,-12.0%
CC[n+]1c(/C=C(\C)Nc2ccccc2)sc2ccccc21,-7.9%[15.4 µM],-20.1,-1.6%,-0.1%,-8.5%
COC(=O)c1c(NC(=S)Nc2ccccc2Cl)sc(C)c1C,?,-107.2*,-0.9%,7.8%,i
Nc1ccc(C(=O)N/N=C\c2ccc(OC(=O)c3ccccc3Cl)cc2)cc1,?,7.5,4.9%,4.9%,-4.6%
Cc1cccc(CCN(C(=O)c2csnn2)C(C(=O)NC2CCCC2)c2ccco2)c1 (centres undefined),2.8%,-73.3*,-14.4%,3.0%,6.3%
CCOc1cc(-c2ccc(OC(=O)c3ccc(Cl)cc3)c(OC)c2)cc(=O)c2c(C)oc(C)c12,nt,-62.7*,nt,-0.2%,-20.2%
Cc1cc(C)n2c(SCC(=O)Nc3c(C)n(C)n(-c4ccccc4)c3=O)nnc2n1,?,-10.1,7.6%,0.6%,-21.9%[57.5 µM]
COc1ccccc1CNC(=O)c1ccc(-c2nc(CS(=O)c3ccc(C)cc3)c(C)o2)cc1 (centres undefined),nt,-5.2,nt,19.4%,-29.1%
Cc1ccc(C)c(OCC(O)CN2CCC(Cc3ccccc3)CC2)c1 (centres undefined),4.8%,-69.6*,6.7%,2.3%,-33.3%
C(=C\c1ccccc1)/C=N/Nc1nc2ccccc2s1,-22.3%,-11.6,-6.2%,2.4%,-14.3%[57.5 µM]
CC(C)(C)c1ccc(C(=O)Nc2onc3c2CCCC3)cc1,nt,-60.4*,nt,-1.4%,-6.5%
O=[N+]([O-])c1cccc(COc2ncnc3cc([N+](=O)[O-])ccc23)c1,?,35.7,-0.3%,28.2µM*,-6.0%
COc1cccc(N2CCN(C(=O)c3cnn(-c4ccccc4Cl)c3C3CCN(C(=O)OC(C)(C)C)CC3)CC2)c1,nt,-24.1,nt,1.3%,-11.9%
CCCCn1c(=O)[nH]c(=O)c2c1nc(Cn1ncc(Cl)c(Cl)c1=O)n2CCC,34.9%[15.4 µM],10.3,14.8%,25.1µM*,-26.9%
O=C(Nc1cccc2c1CCCC2)c1cc([N+](=O)[O-])ccc1Cl,?,2.2,-15.1%,-0.7%,i
CN(C)S(=O)(=O)c1cccc(COC(=O)c2ccc(Cl)cc2O)c1,16.8%,5.8,?,-2.0%,-89.2%
CCn1c(C(=O)Nc2ccc(C)cc2C)cc2sc(Cl)cc21,nt,9.2,nt,2.4%,-25.2%
CC(=O)NC12CC3CC(C1)CC(C(=O)NCc1ccc(C)cc1)(C3)C2,-3.6%,-68.2*,6.9%,-1.1%,20.6%
C=C(C)COc1ccc(-c2[nH]ncc2-c2ccccc2)c(O)c1,12.2%,-29.8,2.8%,-0.3%,-1.0%[57.5 µM]
Cc1ccc(C(=O)c2cn(CC(=O)NCc3ccccc3Cl)c3nc(C)ccc3c2=O)cc1,nt,2.1,nt,?,i
CC(C)(C)c1ccc(C(=O)Nc2ccc(C(=O)N3CCOCC3)cc2)cc1,-15.7%,-75.9*,5.4%,5.6%,-51.9%
CCOC(=O)c1ccc(NC2=CC(c3ccc(F)cc3)N(c3ccc(C(=O)OCC)cc3)C2=O)cc1 (centres undefined),nt,nt,nt,-0.3%,-9.0%
COc1cccc(C(c2sc3nc(-c4ccco4)nn3c2O)N2CCOCC2)c1 (centres undefined),nt,-8.2,nt,1.5%,-30.9%
CC(C)c1nnc(NC(=O)CCC(=O)N2CCN(c3ccc(Cl)cc3)CC2)s1,?,-66.6*,-3.4%,-0.8%,-0.8%
SMILES,gsp agonist,RXFP1 antagonist,gsp antagonist,RXFP1 agonist,PTHR1 agonist
Cn1c(=O)c2[nH]c(SCCN3CCOCC3)nc2n(C)c1=S,27.0%,-72.4*,?,nt,-20.8%
COC(=O)c1c(NC(=O)Cc2ccccc2)sc(C)c1C,-45.6%,-12.9,-2.9%,0.5%,i
O=C1Nc2ccccc2C1(c1ccc(O)cc1)c1ccc(O)cc1,nt,-29.5,nt,nt,nt
COc1ccc(CC(CC(=O)O)C(=O)Nc2ccc(Cl)c(Cl)c2)cc1 (centres undefined),4.0%,2.2,17.8µM*,2.8%,-21.1%
CCC(=O)O[C@]1(C(=O)COC)[C@@H](C)C[C@H]2[C@@H]3CCC4=CC(=O)C=C[C@]4(C)C3(F)[C@@H](O)C[C@@]21C (some centres undefined),nt,-31.4,nt,nt,nt
Nc1nc(N)c(-c2cccc(C(F)(F)F)c2)c(Cc2cccc(C(F)(F)F)c2)n1,2.9%,-92.5*,1.8%,nt,i
C=CCN(C(=O)C1CC(=O)N(C2CCCC2)C1)c1nc(-c2ccc(S(C)(=O)=O)cc2)cs1 (centres undefined),4.6%,-26.9,39.8µM*,1.1%,-58.3%
CCCNC(=O)Cn1nc(-c2ccc(C)c(C)c2)c2cnc3ccc(F)cc3c21,nt,-10.3,nt,1.3%,-36.0%
Cn1c(CNC(=O)c2ccco2)nnc1SCC(=O)N1CCN(c2ccccc2F)CC1,4.5%,-93.5*,2.3%,-2.5%,?
CCCn1nc([N+](=O)[O-])c(C(C#N)c2nc3ccccc3s2)c(Cl)c1=O (centres undefined),16.7%,-32.7,31.6µM*,-3.3%,-33.5%[57.5 µM]
Cn1c(=O)c2[nH]c(SCCN3CCCCC3)nc2n(C)c1=S,11.9%,-0.4,-6.9%,nt,-12.5%
CCCOc1cccc(C2c3c(-c4ccccc4O)n[nH]c3C(=O)N2Cc2ccco2)c1 (centres undefined),nt,-80.1*,nt,0.2%,-27.7%
CS(=O)(=O)c1ccc2nc(NC(=O)c3ccc(Cl)cc3)sc2c1,24.2%,-0.1,-12.5%,6.6%,-34.2%
O=C(N/N=C/c1cccc(Br)c1)c1ccc(Cn2cc(Br)cn2)o1,35.5%[15.4 µM],?,35.5µM*,-0.6%,-39.6%
O=[N+]([O-])c1ccc(-c2cnc(SC(c3ccccc3)c3ccccc3)[nH]2)cc1,-5.9%[15.4 µM],?,35.5µM*,0.4%,-45.4%
Nc1ncnc2c1ncn2Cc1c(F)cccc1Cl,nt,-5.8,nt,nt,nt
C=CCN(C(=O)CN1CCCCC1)c1nc(-c2ccccc2)cs1,10.8%[15.4 µM],0.8,-3.2%,-0.5%,-1.8%
COc1ccc(CC(=O)NCC(c2cccs2)S(=O)(=O)c2ccc(Cl)cc2)cc1 (centres undefined),nt,-2.5,nt,1.4%,-24.8%
N#CC1=C(N)SC(N)=C(C#N)C1c1cccc(Oc2ccccc2)c1,24.9%,-4.4,28.2µM*,2.8%,-23.5%[57.5 µM]
COc1ccc(S(=O)(=O)N2CCC(C(=O)N[C@@H](C)C(=O)NC3CC3)CC2)cc1,?,-19.0,20.6%,3.4%,i
Oc1cc(Nc2ccc(N3CCCCC3)cc2)cc2cccnc12,nt,nt,nt,0.9%,nt
Cc1ccc(O)c(-c2n[nH]c3c2C(c2ccc(F)cc2)N(Cc2ccco2)C3=O)c1 (centres undefined),nt,-63.9*,nt,-0.5%,-59.4%
COc1cc(C(=O)N/N=C/c2ccc(OC(=O)c3ccccc3Cl)cc2)ccc1O,-30.1%,-91.4*,-31.3%,-0.4%,-42.8%
O=S(=O)(c1ccccc1)c1nnn2c1nc(NCc1cccs1)c1sccc12,nt,-13.8,nt,?,3.6%

# Compound activity deposited in PubChem by National Center for Advancing Translational Sciences (NCATS).
